# Bioassay records deposited in PubChem by National Center for Advancing Translational Sciences (NCATS).
# An excerpt weighted towards active compounds, which were near 21% of everything screened.
# Pf growth 96h = inhibits malaria parasite growth, 96 h. Potency, µM (doses to about 28.7 µM), inactives show at the top dose activity change, negative = inhibition, most hits filed as inhibitors. P. falciparum luciferase reporter growth, 96 h. 320,000 tested, 6.9% active; note: potency is the fitted concentration of half-maximal effect; % is set by controls: 0 for no effect and ±100 for the full control effect
#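 Parasite growth measured via integrated firefly luciferase reporter in P. falciparum. Infected erythrocytes at 2% hematocrit, 0.05% parasitemia final were treated 96 hours at 37 C under 5% CO2, and luminescence was read.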
# AMA1-RON2 inh = inhibitors of Plasmodium falciparum AMA1-RON2 interaction; AlphaScreen AMA1-biotinylated RON2 peptide binding; Potency, µM (highest dose often 58.2 µM), inactives show top-dose activity change, negative = inhibition, actives largely listed as inhibitors; 360,000 tested, 0.2% active; AID 720542;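 note: potency is the fitted concentration of half-maximal effect; 0% = vehicle wells and -100% = peptide control; nearly all actives have a fitted effect of over 45% in size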
#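 AMA1 (3D7) with his tag at 25 nM final met compounds first, then biotinylated RON2 peptide at 25 nM; detection used donor plus acceptor beads, 10 µg/mL apiece, read by AlphaScreen after 30 min at room temperature.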
# Pf growth 48h = inhibits P. falciparum growth in the first generation, 48 h | AID 504832 | 310,000 tested, 5.9% active | Potency, µM (series often up to 28.7 µM), inactives show at the highest dose activity change, negative = inhibition, most hits filed as inhibitors | P. falciparum luciferase growth in erythrocytes, 48 h; note: potency is the fitted concentration of half-maximal effect; % is set by controls: 0 for no effect and ±100 for the full control effect
#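 Erythrocytes infected with P. falciparum carrying an integrated firefly luciferase reporter (2% hematocrit, 0.1% parasitemia final) were exposed to compounds in RPMI 1640 with 0.5% Albumax at 37 C, 5% CO2. Growth inhibition was scored as reduced luminescence.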
# Shiga toxin inh = blocks Shiga toxin action in Vero cells; Vero cells, Shiga toxin protein synthesis inhibition reporter; inhibition, % at 38.7 µM; 290,000 tested, 9.2% active; in the data active = inhibition mostly above about 28%, no sharp cut-off; inactive = mostly below about 43%; note: 0% is about no effect
# HCV inhibitor = HCV inhibition. AID 651820. 340,000 tested, 3.4% active. Huh7.5.1 HCVcc-Cre infection, luciferase reporter, 44 h. Potency, µM (highest dose often 41.8 µM), without a hit: at the top dose activity change, negative = inhibition, usual class: inhibitors; note: potency is the fitted concentration of half-maximal effect; % is set by controls: 0 for no effect and ±100 for the full control effect
#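 HCVcc-Cre virus at an moi near 0.5 was added right after compound to cells cultured 4 h from seeding (1,000 cells/well). Luciferase activity was determined 44 h later, 15 min after substrate addition at RT.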
# CHX counter = affects cycloheximide protein synthesis inhibition readout, counter-screen; cell reporter, cycloheximide protein synthesis inhibition counterscreen; AID 2314; max response, %; 300,000 tested, 12% active; in the data active = max response mostly above about 13%, no sharp cut-off; inactive = mostly below about 14%; note: read at 38.3 µM for the half of the compounds with a filed dose; 0% is about no effect
# Starred values were filed as active, the others as inactive; ? = inconclusive; · = no result given; ! = a repeat was not active; [ ] = remark or other dose. Unless noted, calls come from the whole dose curve; as a rule, active = well fitted curve in the direction sought with a large enough effect; inconclusive = small, poorly fitted or top-dose-only effect, or another doubt; inactive = no such curve, though single readings can be large; an effect the other way counts as inactive or inconclusive.
SMILES,Pf growth 96h,AMA1-RON2 inh,Pf growth 48h,Shiga toxin inh,HCV inhibitor,CHX counter
O=C(CSc1cnc2ccccc2n1)c1ccc(F)cc1,352%,55%,317%,65*,-8%,60*
O=C(COc1ccc(Br)cc1CO)Nc1ccc(S(=O)(=O)N2CCCCC2)cc1,6.6µM*,4%,9.3µM*,·,?,·
Cc1cc2nc(C3CCCN(C(=S)Nc4ccccc4C)C3)[nH]c2cc1C (configuration not stated),28%,-5%,24%,28,10µM*,33*
CC1(C(=O)NS(=O)(=O)c2ccc(F)cc2F)CCN1C(=O)CC1CCCCC1 (configuration not stated),·,15%,·,·,·,·
Cc1cccc(OC(C)C(=O)Nc2cc(Cl)ccc2-n2cncn2)c1 (configuration not stated),?,-6%,4.1µM*,·,?,·
CCOC(=O)NC(O)C(=O)c1cccs1 (configuration not stated),5.2µM*,19%,8%,18,16%,-4
CCc1ccc(CCC(=O)Nc2ccc(C)c(C)c2)o1,5%,-1%,27%,58*,-14%,40*
COc1ccc(NC(=O)c2ccc3c(c2)OCO3)cc1Cl,10%,20%,-17%,76*,0%,66*
O=C1NC(c2ccc(O)cc2)Nc2ccccc21 (configuration not stated),-29%,-6%,16%,16,?,13*
Cc1ccccc1NC(=O)C(=O)NCc1ccccn1,45%,57%,35%,12,3%,27*
Cc1cnc2c3c(cc(Cl)c2c1)-c1ccccc1S(=O)(=O)N3,·,·,·,54*,·,73*
CCCOC(=O)c1ccc(NC(=O)c2c(Cl)ccc(Cl)c2OC)cc1,24%,14%,2%,-3,?,-2
CC(=O)c1ccc(OCc2cc(C(=O)N3CC4C[C@@H]5CC3C[C@H](C4)C5)no2)cc1,0%,-4%,8%,84*,?,47*
CCCCc1ccc(NC(=O)CSc2nc(=O)n(CCN(C)C)c3c2CCC3)cc1,?,0%,12µM*,·,?,·
Cc1cc(C)n(CCCNC(=O)C2CC(=O)N(Cc3ccccc3)C2)n1 (configuration not stated),0%,26%,5%,·,?,·
Cc1nn(-c2ccccc2)c(Cl)c1C(=O)N1CCN(c2ncnc3c2cnn3-c2ccccc2)CC1,?,-11%,?,-17,2.2µM*,-6
CCC(C)c1ccc(OCC(=O)Nc2ccc(Cl)cn2)cc1 (configuration not stated),-10%,14%,·,22,15%,35*
CCCCCCC(O)(c1ccccc1)C(CN1CCOCC1)c1ccccc1 (configuration not stated),3%,0%,3.3µM*,-10,?,1
COc1ccc2c(c1)CCc1c(C(=O)NCCN3CCOCC3)noc1-2,46%,-8%,-20%,-14,17%,-2
C[C@@]12C(=O)N(c3cccc(F)c3)C(=O)N1[C@H](c1ccc(Cl)cc1)[C@@H]1C(=O)N(C3CCCCC3)C(=O)[C@@H]12,-7%,22%,12µM*,·,?,·
CC(=O)CCC(=O)OCC(=O)c1ccc(C(F)(F)F)cc1,-10%,5%,?,-3,11%,15
COc1cc(NS(=O)(=O)c2ccc(OC)c(C)c2C)c(OC)cc1Cl,·,0%,?,-12,10µM*,3
CCOc1ccc(N2CC(C(=O)Nc3ccccc3C(=O)N3CCOCC3)CC2=O)cc1 (configuration not stated),33%,17%,0%,-3,-14%,-7
Cc1ccc(S(=O)(=O)NCCC(=O)Nc2ccncc2)cc1C,-12%,-3%,-4%,·,-1%[8.37 µM],·
Cc1nc(NCCc2ccc(S(N)(=O)=O)cc2)c2c(C)c(C)sc2n1,·,95%,?,-18,1µM*,-2
CC(=O)NCCC(=O)Nc1nc(-c2ccccc2Cl)cs1,-5%,-4%,-18%,22,17%,8
c1cncc(-c2nc3ccccc3[nH]2)c1,0%,-1%,72%,71*!,-3%,37*!
COc1cccc(CNCc2cccc(OC)c2O)c1O,·,63%,·,·,11%,·
